# Assay results taken from PMC4336329 (PLoS ONE, 2015).
# About 14,000 (4.5%) of roughly 310,000 compounds showed an effect of 50% or more. The effect is printed as a negative number. The list comes from a sample in which strong results are over-represented; it also holds similar structures and randomly drawn compounds.
# Target: human ether-à-go-go-related gene (hERG) potassium channel (human, UniProt Q12809)
# Experiment: primary screen, population patch clamp on CHO cells stably expressing hERG; higher = less effect of the substance
# 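Further: peak tail current of the secondary pulse compared with the same well before compound.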
# Chain of human ether-à-go-go-related gene (hERG) potassium channel (Q12809 whole entry, looked up): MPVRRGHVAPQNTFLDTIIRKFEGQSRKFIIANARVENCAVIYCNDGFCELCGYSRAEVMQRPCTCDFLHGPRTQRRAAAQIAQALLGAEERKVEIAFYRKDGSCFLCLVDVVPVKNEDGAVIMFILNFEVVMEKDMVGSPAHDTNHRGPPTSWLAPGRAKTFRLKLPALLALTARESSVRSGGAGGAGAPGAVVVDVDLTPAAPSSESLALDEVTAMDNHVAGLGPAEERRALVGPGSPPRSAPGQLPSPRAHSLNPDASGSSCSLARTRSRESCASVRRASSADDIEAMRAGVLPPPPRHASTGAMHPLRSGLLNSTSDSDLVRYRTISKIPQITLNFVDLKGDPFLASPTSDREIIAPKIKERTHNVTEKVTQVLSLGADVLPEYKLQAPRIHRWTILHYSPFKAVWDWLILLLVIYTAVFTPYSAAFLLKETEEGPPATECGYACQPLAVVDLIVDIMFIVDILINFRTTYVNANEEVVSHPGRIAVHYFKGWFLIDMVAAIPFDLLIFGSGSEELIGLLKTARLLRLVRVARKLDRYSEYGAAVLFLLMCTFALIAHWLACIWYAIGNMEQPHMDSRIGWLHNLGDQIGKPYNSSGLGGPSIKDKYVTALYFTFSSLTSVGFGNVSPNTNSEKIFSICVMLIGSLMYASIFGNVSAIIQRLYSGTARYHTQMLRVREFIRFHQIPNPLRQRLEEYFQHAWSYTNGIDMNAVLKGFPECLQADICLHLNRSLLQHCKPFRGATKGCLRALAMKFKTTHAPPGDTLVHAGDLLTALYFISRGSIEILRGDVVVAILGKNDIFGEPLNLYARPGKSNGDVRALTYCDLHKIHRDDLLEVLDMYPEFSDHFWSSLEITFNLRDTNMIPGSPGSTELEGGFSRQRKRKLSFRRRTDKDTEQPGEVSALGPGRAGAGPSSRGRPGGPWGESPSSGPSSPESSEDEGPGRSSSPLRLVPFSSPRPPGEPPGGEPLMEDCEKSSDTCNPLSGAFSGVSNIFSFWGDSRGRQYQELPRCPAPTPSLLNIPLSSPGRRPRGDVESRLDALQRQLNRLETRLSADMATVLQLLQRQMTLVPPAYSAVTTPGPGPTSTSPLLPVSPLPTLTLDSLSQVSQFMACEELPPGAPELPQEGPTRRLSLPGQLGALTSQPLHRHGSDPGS
row,Structure (SMILES),"hERG current change (%, negative = inhibition) at 10uM [%]"
1,C[C@@H](NCCc1ccc(O)cc1)[C@@H](O)c1ccc(O)cc1.Cl,-11.5
2,CCCCCn1c(N2CCCC2)nc2c1c(=O)n(C)c(=O)n2C,-9.54
3,COc1ccc(-c2nc(SC(CC(=O)NCCN3CCOCC3)c3cccs3)n[nH]2)cc1 (stereo not drawn),1.08
4,Cc1nc(Cl)c2oc3ccccc3c2n1,9.28
5,Cc1ccc(S(=O)(=O)N2CCCCC2)cc1NC(=O)COC(=O)C1CC2C=CC1C2 (stereo not drawn),-62
6,CCc1nc2c(n1O)CCc1nonc1-2,4.58
7,COc1ccc(C(CNc2nc(-c3cccnc3)nc3ccccc23)N(C)C)cc1 (stereo not drawn),-59.2
8,COc1ccc(CNC(=O)CN(Cc2ccccc2)S(=O)(=O)c2ccc(Cl)cc2)cc1,-61.7
9,O=C(Cn1ccc2ccccc2c1=O)N1CCN(Cc2ccc3c(c2)OCO3)CC1,-14.8
10,CCOC(=O)N1CCN(C(=O)CN(Cc2ccc(Cl)cc2)S(=O)(=O)c2ccc(C)cc2)CC1,-42.8
11,COc1cc(CO)cc(-c2cc(CO)cc(OC)c2OC)c1OC,10.3
12,N/C(=N\N=C\c1ccnc2ccccc12)SC1CC(=O)N(c2ccc(Br)cc2)C1=O (stereo not drawn),0.637
13,Cc1nc2cc(-c3ccc(Cl)cc3)nn2c(C)c1CCC(=O)NC(C)c1ccc2c(c1)OCCO2 (stereo not drawn),-23.8
14,Fc1ccc(N/N=C(/c2ccccc2)c2ccccn2)cc1,-12.5
15,CN(CCOc1ccccc1)C(=O)c1cc([N+](=O)[O-])ccc1N1CCOCC1,-27.3
16,Cc1cccc(OCC(=O)N2CCC(N3CCCCCC3)CC2)c1,-11.2
17,COc1cccc(NC(=O)Cn2c(=O)n(C)c(=O)c3sc4c(c32)COC(C)(C)C4)c1,6.82
18,COc1cccc2sc(=NC(=O)CS(=O)(=O)c3ccc(F)cc3)n(C)c12,-0.213
19,Cn1c(SCC(=O)c2cccs2)nnc1-c1ccco1,11.8
20,CC(NC(=O)c1ccc([N+](=O)[O-])cc1Cl)C1CC2CCC1C2 (stereo not drawn),-58.2
21,O=C(NCc1ccccc1)c1ccc2nnsc2c1,-1.17
22,COc1ccc(N(C(=O)c2ccc(Cl)cc2)C2=CC3CCC(C2)N3C)cc1.Cl (stereo not drawn),-82
23,NS(=O)(=O)c1ccc2nc(NC(=O)Nc3ccc(F)cc3)sc2c1,6.61
24,CCCCOP(=O)(c1ccc(N(C)C)cc1)C(O)c1ccc(OC)cc1 (stereo not drawn),-2.61
25,COC(=O)c1cc(Cl)c(NC(=O)/C=C/c2ccc(Cl)cc2)cc1OC,-15.7
26,CCCN(CCC)CCCNC(=O)c1cn(CC)c2ccc(S(=O)(=O)N3CCc4ccccc4C3)cc2c1=O,-69.9
27,Cc1sc2ncnc(N[C@@H](CCC(=O)O)C(=O)O)c2c1C,10.1

row,Structure (SMILES),"hERG current change (%, negative = inhibition) at 10uM [%]"
1,CCN(CC)CCCN1C(=O)CSC1c1ccc([N+](=O)[O-])cc1.Cl (stereo not drawn),-72.8
2,Cc1cc(C)cc(NC(=O)CN2CCC(C(=O)c3ccccc3)CC2)c1,-48.6
3,Cc1ccc(OC(=O)c2cncc(Br)c2)c(C)c1,16
4,Cc1ccc(OCc2cc(C(=O)NCC3COCCO3)no2)cc1C (stereo not drawn),-10
5,Cc1c(N=Cc2c(O)n(Cc3ccccc3)c(=O)[nH]c2=O)c(=O)n(-c2ccccc2)n1C,-5.81
6,Cc1ccc(SCc2[nH]nc3c2C(c2cccnc2)C(C#N)=C(N)O3)cc1 (stereo not drawn),-2.64
7,CCOc1ccc(C(=O)OCCN(CC)CC)cc1.Cl,-44.8
8,Cc1cccc(NC(=O)c2sc3nc4c(c(-c5cccs5)c3c2N)CN(C)CC4)c1,-51.6
9,CN(C)C(CNC(=O)c1ccccc1OCc1ccc(Cl)cc1)c1ccco1 (stereo not drawn),-60.3
10,CCOC(=O)c1cccc(NC(=O)CSc2nnc(-c3ccoc3C)n2CCOC)c1,-19.7
11,Cl.N=c1c2c(n(Cc3ccc(Cl)c(Cl)c3)c3c1CCC3)CCCC2,-15.8
12,CN1CCN(NC(=O)c2cc(-c3cccc(Cl)c3)nc3ccccc23)CC1,-35.9
13,CN(C)S(=O)(=O)c1cccc(NC(=O)CNCC2CCCCC2)c1.O=C(O)C(=O)O,-1.77
14,COc1ccc(NC(=O)c2sccc2OS(=O)(=O)N(C)C)cc1,11.2
15,COc1ccc(C(CNC(=O)c2oc3c(Cl)cccc3c2C)N2CCCC2)cc1 (stereo not drawn),-50.9
16,O=C(CCCn1c(SCc2cccc([N+](=O)[O-])c2)nc2ccccc2c1=O)NCC1CCCO1 (stereo not drawn),-59.7
17,CCCCOc1ccc(C(C)(O)CCN2CCOCC2)cc1 (stereo not drawn),-2.97
18,CN(Cc1ccccc1)Cc1nc2c(c(=O)n(C)c(=O)n2C)n1Cc1ccc(Cl)cc1,-30.1
19,Cc1cccc(NC(=O)Cn2cccc2)c1,-5.5
20,Cn1c(SCC(=O)NCc2ccc3c(c2)OCO3)nc2c(c1=O)SCC2,-21
21,COc1ccc2cc(C(=O)C3CCCN(C(=O)c4csnn4)C3)ccc2c1 (stereo not drawn),-13.2
22,CN(C)N1C(=O)CC(C)(c2ccc([N+](=O)[O-])cc2)C1=O (stereo not drawn),-0.575
23,O=C(O)CCn1c(=O)[nH]c2ccccc2c1=O,12.4
24,O=C(c1sccc1-c1ccccc1)N1CCN(S(=O)(=O)c2ccccc2F)CC1,-49.3
25,COc1ccccc1OCCCCN1CCC(C)CC1,-16
26,O=C(NCC1CC1)c1ccc(Oc2cc(Cl)cc(Cl)c2)o1,-33.7
27,Cc1nn(C)c(C)c1S(=O)(=O)N(CC(=O)NCc1ccco1)c1ccc(C(C)C)cc1,16.6
